Experimental data reported in the supplement of paper PMC4709259.
Where a name gives a salt, the structure may show the parent alone. ± gives the standard deviation.

Assays:
[1] = tested on: Jurkat; experiment: mean cell size (FSC-A) relative to DMSO control (fraction of control); higher = larger cells; conditions: 48 h
Procedure, shortened: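 Jurkat cells at 600 cells/µl were incubated for 1 h and then treated for 48h with the Enzo Screen-Well FDA Approved Drug Library v2.0 at 25µM, with DMSO at 0.9% (v/v) final. Compounds that reduced counts below 20% of controls were retested in 10-fold dilutions down to 25nM. Cell count and mean cell size, taken as forward scatter area, were measured by flow cytometry relative to solvent-only controls. Each plate carried 6-12 controls, and values are means of 3 biological replicates.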

[2] = tested on: Jurkat; experiment: cell count relative to DMSO control (fraction of control); higher = more cells (less growth inhibition); conditions: 48 h

Compound | mean cell size [1] | cell count [2]
O=C(O)C(=O)O.[NH-][C@@H]1CCCC[C@H]1[NH-].[Pt+2] [Oxaliplatin] (concentration: 25 µM) | 1.01 ± 0.034 | 0.326 ± 0.057
OC(Cn1cncn1)(Cn1cncn1)c1ccc(F)cc1F [Fluconazole] (concentration: 25 µM) | 0.969 ± 0.054 | 0.325 ± 0.14
CC1(C)S[C@@H]2[C@H](NC(=O)[C@H](N)c3ccc(O)cc3)C(=O)N2[C@H]1C(=O)O [Amoxicillin] (concentration: 25 µM) | 0.988 ± 0.012 | 0.866 ± 0.063
Clc1ccc2c(c1)CCc1cccnc1C2=C1CCNCC1 [Desloratadine] (concentration: 25 µM) | 1 ± 0.05 | 0.702 ± 0.045
O=C1CN(/N=C/c2ccc([N+](=O)[O-])o2)C(=O)N1 [Nitrofurantoin] (concentration: 2.5 µM) | 0.955 ± 0.019 | 0.66 ± 0.029
C[C@]12CC[C@@H]3c4ccc(O)cc4CC[C@H]3[C@@H]1CCC2=O [Estrone] (concentration: 25 µM) | 0.963 ± 0.033 | 0.842 ± 0.094
COc1ccc(CC2c3cc(OC)c(OC)cc3CC[N+]2(C)CCC(=O)OCCCCCOC(=O)CC[N+]2(C)CCc3cc(OC)c(OC)cc3C2Cc2ccc(OC)c(OC)c2)cc1OC (stereo not drawn) [Atracurium Besylate] (concentration: 25 µM) | 1.04 ± 0.008 | 0.264 ± 0.023
CN(C)c1ccc(O)c2c1C[C@H]1C[C@H]3[C@H](N(C)C)C(=O)C(C(N)=O)=C(O)[C@@]3(O)C(=O)C1=C2O [Minocycline] (concentration: 2.5 µM) | 0.969 ± 0.027 | 0.894 ± 0.04
CCCc1nc2c(C)cc(-c3nc4ccccc4n3C)cc2n1Cc1ccc(-c2ccccc2C(=O)O)cc1 [Telmisartan] (concentration: 25 µM) | 0.951 ± 0.032 | 0.725 ± 0.051
CCCCCOC(=O)Nc1nc(=O)n([C@@H]2O[C@H](C)[C@@H](O)[C@H]2O)cc1F [Capecitabine] (concentration: 25 µM) | 0.957 ± 0.019 | 1.01 ± 0.091
C=C1/C(=C\C=C2/CCC[C@]3(C)[C@@H]([C@H](C)/C=C/[C@@H](O)C4CC4)CC[C@@H]23)C[C@@H](O)C[C@@H]1O [Calcipotriene] (concentration: 25 µM) | 0.933 ± 0.064 | 0.654 ± 0.08
CC1(C)S[C@@H]2[C@H](NC(=O)COc3ccccc3)C(=O)N2[C@H]1C(=O)O [Penicillin V Potassium] (concentration: 25 µM) | 0.994 ± 0.015 | 1.09 ± 0.09
Nc1nc2[nH]cc(CCc3ccc(C(=O)N[C@@H](CCC(=O)O)C(=O)O)cc3)c2c(=O)[nH]1 [Pemetrexed Disodium] (concentration: 2.5 µM) | 1.4 ± 0.058 | 0.247 ± 0.028
CCc1cc(C(N)=S)ccn1 [Ethionamide] (concentration: 25 µM) | 1.05 ± 0.03 | 1.05 ± 0.1
CN1[C@@H]2CC[C@H]1C[C@@H](OC(c1ccccc1)c1ccccc1)C2 [Benztropine Mesylate] (concentration: 25 µM) | 0.976 ± 0.054 | 0.666 ± 0.17
CN(C)CCCN1c2ccccc2CCc2ccccc21 [Imipramine·HCl] (concentration: 25 µM) | 0.952 ± 0.045 | 0.525 ± 0.16
CNC(=C[N+](=O)[O-])NCCSCc1csc(CN(C)C)n1 [Nizatidine] (concentration: 25 µM) | 0.976 ± 0.011 | 0.809 ± 0.02
C[N+](C)(C)CCOC(=O)CCC(=O)OCC[N+](C)(C)C [Succinylcholine Chloride·2H2O] (concentration: 25 µM) | 0.943 ± 0.014 | 0.908 ± 0.081
CO/N=C(\C(=O)N[C@@H]1C(=O)N2C(C(=O)O)=CCS[C@H]12)c1csc(N)n1 [Ceftizoxim·Na] (concentration: 25 µM) | 0.95 ± 0.016 | 1.09 ± 0.073
C[C@H]1[C@H](NC(=O)/C(=N\OC(C)(C)C(=O)O)c2csc(N)n2)C(=O)N1S(=O)(=O)O [Aztreonam] (concentration: 25 µM) | 0.927 ± 0.022 | 0.64 ± 0.086
C#CCN[C@@H]1CCc2ccccc21 [Rasagiline Mesylate] (concentration: 25 µM) | 1.03 ± 0.024 | 1.01 ± 0.058
N[C@@H]1CONC1=O [Cycloserine] (concentration: 25 µM) | 0.966 ± 0.013 | 0.475 ± 0.095
CC[C@H]1OC(=O)[C@H](C)C(=O)[C@H](C)[C@@H](O[C@@H]2O[C@H](C)C[C@H](N(C)C)[C@H]2O)[C@](C)(OC)C[C@@H](C)C(=O)[C@H](C)[C@H]2N(CCCCn3cnc(-c4cccnc4)c3)C(=O)O[C@]12C [Telithromycin] (concentration: 25 µM) | 0.921 ± 0.049 | 0.949 ± 0.057
O=C1Nc2ccc(Cl)cc2[C@@](C#CC2CC2)(C(F)(F)F)O1 [Efavirenz] (concentration: 25 µM) | 0.9 ± 0.017 | 0.628 ± 0.019

Compound | mean cell size [1] | cell count [2]
CC(C)NCC(O)COc1ccc(CCOCC2CC2)cc1 (stereo not drawn) [Betaxolol·HCl] (concentration: 25 µM) | 1.01 ± 0.038 | 0.95 ± 0.17
CC(=O)S[C@@H]1CC2=CC(=O)CC[C@]2(C)[C@H]2CC[C@@]3(C)[C@@H](CC[C@@]34CCC(=O)O4)[C@H]12 [Spironolactone] (concentration: 25 µM) | 1.01 ± 0.062 | 0.455 ± 0.032
NCc1ccc(S(N)(=O)=O)cc1 [Mafenide·HCl] (concentration: 25 µM) | 0.92 ± 0.056 | 1.17 ± 0.04
CC(=O)OCC(=O)[C@@]12OC3(CCCC3)O[C@@H]1C[C@H]1[C@@H]3CCC4=CC(=O)C=C[C@]4(C)[C@@]3(F)[C@@H](O)C[C@@]12C [Amcinonide] (concentration: 25 µM) | 0.994 ± 0.064 | 0.823 ± 0.039
CO/N=C(\C(=O)N[C@@H]1C(=O)N2C(C(=O)[O-])=C(C[N+]3(C)CCCC3)CS[C@H]12)c1csc(N)n1 [Cefepime·HCl Hydrate] (concentration: 25 µM) | 1.02 ± 0.046 | 0.826 ± 0.045
O=C(O)[C@H]1/C(=C/CO)O[C@@H]2CC(=O)N21 [Clavulanate Potassium] (concentration: 25 µM) | 0.994 ± 0.011 | 0.787 ± 0.095
CC(=O)N[C@@H](CS)C(=O)O [Acetylcysteine] (concentration: 25 µM) | 1.02 ± 0.059 | 0.772 ± 0.059
CC(C)(C(=O)c1cccnc1)c1cccnc1 [Metyrapone] (concentration: 25 µM) | 1.04 ± 0.058 | 0.924 ± 0.079
CO[C@H]1/C=C/O[C@@]2(C)Oc3c(C)c(O)c4c(O)c(c(/C=N/N5CCN(C)CC5)c(O)c4c3C2=O)NC(=O)/C(C)=C\C=C\[C@H](C)[C@H](O)[C@@H](C)[C@@H](O)[C@@H](C)[C@H](OC(C)=O)[C@@H]1C [Rifampin (Rifampicin)] (concentration: 25 µM) | 0.964 ± 0.0034 | 0.765 ± 0.035
C=CC[N+]1([C@H]2C[C@H]3[C@@H]4CC[C@H]5C[C@H](O)[C@@H](N6CCOCC6)C[C@]5(C)[C@H]4CC[C@]3(C)[C@H]2OC(C)=O)CCCC1 [Rocuronium Bromide] (concentration: 25 µM) | 0.952 ± 0.043 | 0.337 ± 0.086
CC[C@H](C)C(=O)O[C@H]1C[C@@H](C)C=C2C=C[C@H](C)[C@H](CC[C@@H]3C[C@@H](O)CC(=O)O3)[C@H]21 [Lovastatin] (concentration: 25 µM) | 1.16 ± 0.046 | 0.664 ± 0.15
CCCN[C@H]1CCc2nc(N)sc2C1 [Pramipexole Dihydrochloride Monohydrate] (concentration: 25 µM) | 1 ± 0.037 | 0.631 ± 0.011
CC(C)N1CCN(c2ccc(OCC3COC(Cn4cncn4)(c4ccc(Cl)cc4Cl)O3)cc2)CC1 (stereo not drawn) [Terconazole] (concentration: 25 µM) | 0.891 ± 0.017 | 0.299 ± 0.11
O=C(O)c1cc(=O)c2c(OCC(O)COc3cccc4oc(C(=O)O)cc(=O)c34)cccc2o1 [Cromolyn·Na (Disodium Cromoglycate)] (concentration: 25 µM) | 0.9231 ± 0.0045 | 1.05 ± 0.096
CC(C)[C@H](N)C(=O)OCCOCn1cnc2c(=O)nc(N)[nH]c21 [Valacyclovir·HCl] (concentration: 25 µM) | 0.987 ± 0.03 | 0.332 ± 0.065
CC(C)C(=O)OCC(=O)[C@@]12O[C@H](C3CCCCC3)O[C@@H]1C[C@H]1[C@@H]3CCC4=CC(=O)C=C[C@]4(C)[C@H]3[C@@H](O)C[C@@]12C [Ciclesonide] (concentration: 2.5 µM) | 0.9714 ± 0.0087 | 0.838 ± 0.08
CN1CCc2cccc3c2[C@H]1Cc1ccc(O)c(O)c1-3 [Apomorphine·HCl Hemihydrate] (concentration: 2.5 µM) | 1.031 ± 0.0071 | 0.444 ± 0.071
CC(C)NCC(O)COc1cccc2ccccc12 (stereo not drawn) [Propranolol·HCl] (concentration: 25 µM) | 1.04 ± 0.061 | 0.633 ± 0.015
CC(C)C(=O)Nc1ccc([N+](=O)[O-])c(C(F)(F)F)c1 [Flutamide] (concentration: 25 µM) | 0.918 ± 0.033 | 0.329 ± 0.14
CN(C)CCOC(=O)C(c1ccccc1)C1(O)CCCC1 (stereo not drawn) [Cyclopentolate] (concentration: 25 µM) | 0.996 ± 0.057 | 0.596 ± 0.08
OCc1cc(C(O)CNCCCCCCOCCCCc2ccccc2)ccc1O (stereo not drawn) [Salmeterol] (concentration: 25 µM) | 0.927 ± 0.023 | 0.669 ± 0.042
CC(CN(C)C)CN1c2ccccc2CCc2ccccc21 (stereo not drawn) [Trimipramine Maleate] (concentration: 25 µM) | 1.02 ± 0.022 | 0.834 ± 0.056
CC(C)NCC(O)c1ccc(O)c(O)c1 (racemic) [(±) Isoproterenol·HCl] (concentration: 25 µM) | 0.981 ± 0.047 | 0.659 ± 0.0053
OCCOCCN1CCN(C(c2ccccc2)c2ccc(Cl)cc2)CC1 (stereo not drawn) [Hydroxyzine Dihydrochloride] (concentration: 25 µM) | 0.948 ± 0.021 | 0.968 ± 0.063
